PHOSPHO1 block: blocks human PHOSPHO1 phosphatase activity | inhibition, % at 13.3 µM | recombinant PHOSPHO1, absorbance phosphatase assay | AID 1565 | hit rate 1.1% among 290,000; in the data active means inhibition above about 60%
Target sequence (Q8TCT1 whole entry, looked up): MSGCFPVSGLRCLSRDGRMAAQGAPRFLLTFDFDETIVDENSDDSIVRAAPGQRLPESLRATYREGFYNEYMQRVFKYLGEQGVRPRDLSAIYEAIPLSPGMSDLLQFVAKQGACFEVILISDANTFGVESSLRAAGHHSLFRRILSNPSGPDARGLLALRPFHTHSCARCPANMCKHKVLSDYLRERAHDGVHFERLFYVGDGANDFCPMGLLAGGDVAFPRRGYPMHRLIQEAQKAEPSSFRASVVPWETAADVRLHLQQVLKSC
A3G deaminase: blocks human APOBEC3G single-stranded DNA deamination | Q9HC16 | recombinant A3G, ssDNA deamination FAM/TAMRA fluorescence | inhibition, % at 20 µM | hit rate 0.28% among 330,000;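 active means inhibition of at least 40% at 20 µM, with no more than 30% in the related APOBEC3A deaminase screen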;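 further: plate controls were DMSO wells with A3G for no effect and wells lacking A3G enzyme for full effect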
A3A deaminase: blocks human APOBEC3A ssDNA deamination; P31941; recombinant A3A, FAM/TAMRA ssDNA deamination fluorescence; inhibition, % at 20 µM; hit rate 0.41% among 330,000; AID 493011;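 active means at least 40% inhibition at 20 µM here, with at most 30% in a related deaminase screen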;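 further: plate controls were A3A with DMSO for no effect and wells lacking A3A enzyme for full effect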
rCAG RNA binder: r(CAG) repeat RNA binding; TO-PRO-1 dye displacement fluorescence; inhibition, % at 3 µM; hit rate 1.3% among 370,000;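 active means inhibition above the plate cutoff, the mean of all test compounds on that plate plus 3 SD, cut at about 35% in these data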;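 further: 0% = DMSO alone and 100% = 100 µM mitoxantrone as full dye displacement; higher means more dye released from RNA so lower well fluorescence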
ALR H2O2 inh: inhibitors of human sulfhydryl oxidase ALR. P55789. purified ALR, DTT oxidation, H2O2 HRP-luminol luminescence. inhibition, % (test concentration not listed). hit rate 3.8% among 290,000. AID 485317;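 active means mean replicate inhibition above about 79%, with every replicate also reaching it, limit read from the data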
Target sequence (P55789 whole entry, looked up): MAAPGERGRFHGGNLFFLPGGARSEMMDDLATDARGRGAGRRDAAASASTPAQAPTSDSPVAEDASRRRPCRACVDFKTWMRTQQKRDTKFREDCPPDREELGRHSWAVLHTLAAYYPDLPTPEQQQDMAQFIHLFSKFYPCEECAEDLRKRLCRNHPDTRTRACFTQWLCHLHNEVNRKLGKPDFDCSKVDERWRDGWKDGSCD
aDG glyco up: alpha-DG glycosylation activation | hit rate 0.22% among 360,000 | AID 624168 | Pro5-aDG cells, alpha-DG glycosylation AlphaScreen (IIH6); 0% Pro5, 100% B10-LARGE cell signal | activation, % at 10 µM;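 active means activation of at least 8% versus controls, or a plate z-score of at least 8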;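 further: Pro5 are CHO cells carrying HIG-tagged alpha-DG that lacks glycosylation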
rCAG binder conf: r(CAG) RNA repeat binding, confirmation. hit rate 70% among 4,300. inhibition, % at 3 µM. TO-PRO-1 dye displacement fluorescence. shares compounds with rCAG RNA binder. AID 652065;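 active means inhibition above a per-plate cutoff, the mean inhibition of sample wells plus 3 SD, cut at about 35% in these data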;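 further: loss of TO-PRO-1 fluorescence as compound displaces dye from 1x1 AA loop RNA; 0% = DMSO only wells and 100% = 100 µM mitoxantrone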
DNA CAG counter: counter-screen for rCAG RNA binders: DNA CAG dye complex inhibitors; shares compounds with rCAG RNA binder; d(CAG) DNA oligo TO-PRO-1 dye displacement, fluorescence; inhibition, % at 3 µM; hit rate 94% among 4,300;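 active means inhibition above its plate's cutoff, the mean test-well inhibition plus 3 SD, cut at about 4.8% in these data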;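 further: 0% = DNA dye mix with DMSO and 100% = 100 µM mitoxantrone; hits displace the dye from DNA and so lower well fluorescence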
dCAG dye DR: counter-screen for rCAG binders: inhibitors of DNA CAG TO-PRO-1 complex. DNA CAG/GTC duplex TO-PRO-1 dye displacement fluorescence. hit rate 20% among 250. shares compounds with rCAG RNA binder. IC50, µM. AID 686960; in the data active means IC50 below about 10 µM
An asterisk follows results filed as active; / = not tested or not shown. A selection: hits, their analogues and other compounds. The true share with any hit is near 5.4%.

SMILES	PHOSPHO1 block	A3G deaminase	A3A deaminase	rCAG RNA binder	ALR H2O2 inh	aDG glyco up	rCAG binder conf	DNA CAG counter	others
O=C(Nc1ccc(Cl)cc1)Nc1ccccc1NS(=O)(=O)c1cccs1	1	-1	-1	43*	19	0	39*	10*
O=C1C(=NO)CC(c2ccccc2)N1c1ccccc1 (configuration not stated)	/	/	/	3	/	0	/	/
N#Cc1c(NC(=O)/C=C/c2ccco2)sc2c1CCCC2	-1	/	/	38*	14	-1	26	14*
Fc1ccc(-c2nc3ccc(Cl)cn3c2Cc2ccccc2C(F)(F)F)cc1	/	/	/	38*	/	0	23	3
CC1(C(=O)NS(=O)(=O)c2ccc(C#N)cc2)CCN1C(=O)c1ccccc1CCc1ccccc1 (configuration not stated)	/	/	/	48*	/	0	45*	11*
COc1ccc([C@@H]2CC=C(C(=O)O)[C@H](c3cccc(Cl)c3)N2S(=O)(=O)c2ccc(C)cc2)cc1OC	/	-7	-2	39*	-1	1	29	7.0*
COCc1cc(N2CCNC[C@@H]2C)ccc1N1CCN(Cc2ccccc2)[C@@H](C)C1	/	/	/	5	/	/	/	/
Cc1cc(SCC(=O)c2ccc(O)c(O)c2)nc2ccccc12	30	1	-1	35*	100*	0	54*	23*
Cc1ccc(-c2csc(NC(=O)c3ccccc3Cl)c2C(=O)O)cc1	7	-5	-3	46*	2	0	32	7.5*
Cc1ccc(-c2n[nH]c(=S)n2/N=C/C=C\c2ccccc2[N+](=O)[O-])cc1	92*	9	-4	35*	21	0	33	11*
COc1cccc2c1[C@H](/C=C/c1ccccc1)[C@@H]([C@H](O)CO)OC2	/	/	/	2	/	/	/	/
Nc1ccc(Nc2ccccc2N)cc1	-2	-4	-3	23	-20	1	/	/
Cc1cc(C)c(S(=O)(=O)Nc2nnc(C3CCCCC3)s2)c(C)c1	/	1	1	72*	7	0	59*	25*
O=C(O)CCCCCN1C(=O)/C(=C/c2cn(-c3ccccc3)nc2-c2cccs2)SC1=S	/	/	/	57*	/	0	69*	39*
CCOc1cccc(/C=N\NC(=O)Cc2cccs2)c1O	/	/	/	6	/	/	/	/
Nc1nc(-c2ccccc2)c(N=Nc2cccc3ccccc23)s1	3	7	6	35*	-12	-1	29	18*
O=C(CC1C[C@H](C(=O)N2CCOCC2)[C@@]2(CCC3CCCC3)c3[nH]c4ccccc4c3CCN2C1=O)NCCCn1ccnc1 (some centres not stated)	/	-8	-3	35*	/	0	2	2
O=C1C[C@@H](C(=O)Nc2ccc(Cl)cc2)[C@@H](c2ccccc2)O1	/	/	/	1	/	/	/	/
O=C(NNc1c(Cl)cc(Cl)cc1Cl)c1cccc([N+](=O)[O-])c1	4	-8	-3	37*	93*	1	6	3
COc1ccc(CCNC(=O)CSc2nc3c(sc(=S)n3-c3ccccc3)c(=O)[nH]2)cc1OC	/	/	/	19	/	0	/	/
O=C(Nc1ccc(S(=O)(=O)Nc2nccs2)cc1)c1cc(-c2ccccc2)nc2ccccc12	1	3	0	74*	-1	0	76*	38*
Cc1cc(Cl)ccc1NC(=S)NCCN1CCOCC1	-4	-1	0	3	/	0	/	/
Cc1ccc(-n2c(C)cc(/C=C3/C(=N)N4C(c5ccccc5)=CSC4=NC3=O)c2C)cc1	11	-4	1	3	23	0	/	/
Cc1ccc(C(=O)Nc2ccc(C)c(S(=O)(=O)Nc3ccccc3Cl)c2)s1	14	-1	0	36*	-3	0	46*	16*
O=C(O)c1ccc(COc2ccc3ccccc3c2/C=C2/NC(=O)N(Cc3ccc(F)cc3)C2=O)cc1	45	/	/	25	/	0	/	/
SMILES	PHOSPHO1 block	A3G deaminase	A3A deaminase	rCAG RNA binder	ALR H2O2 inh	aDG glyco up	rCAG binder conf	DNA CAG counter	others
COc1ccc(C)cc1NC(=O)CCNS(=O)(=O)c1ccc2c(c1)CCC(=O)N2	40	-9	-6	1	2	0	/	/
CCCCn1c(O)c(/C=C/C=C/C=Nc2ccccc2)sc1=S	4	-15	-6	40*	-15	0	32	18*
COc1ccc(NC(=O)CSc2nncc3ccccc23)cc1	20	-3	-2	-1	71	0	/	/
CC(C)c1ccc(S(=O)(=O)/N=C2/C=C(Sc3ncn[nH]3)C(=O)c3ccccc32)cc1	6	/	/	/	-64	0	/	/
CN1C(=O)c2cc(NC(=O)Nc3ccccc3)ccc2OC[C@H]2O[C@@H](CC(=O)NC3CCC3)CC[C@@H]21	/	/	/	4	/	/	/	/
Cc1ccc(NC(=O)CSc2sc3c(O)cc(=O)[nH]c3c2C#N)c(F)c1	24	11	19	45*	55	0	26	11*
COC(=O)c1ccc(NC(=O)c2ccc(OC(C)=O)c(OC)c2)cc1	37	-4	-2	-1	39	0	/	/
O=C(O)c1cccc(CSc2nc(-c3ccccc3)cc(C(F)(F)F)n2)c1	3	1	1	62*	/	0	48*	14*
Cc1nc2c(C(=O)NCCc3ccccc3Cl)c[nH]n2c(=O)c1Cl	4	-7	3	71*	99*	0	74*	33*	dCAG dye DR=4.5*
CC(=O)Nc1ccc(C(=O)/C=C/c2ccco2)cc1	0	4	13	35*	-1	0	25	13*
CC(C)(C)OC(=O)N1CCC(Cc2cc(-c3cccc(Br)c3)no2)(C(=O)O)CC1	10	-4	-6	48*	4	0	49*	14*	dCAG dye DR=>30
Fc1ccc(-c2nc3ccc(Br)cn3c2Cc2ccccc2C(F)(F)F)cc1	/	/	/	51*	/	5	11	2
COc1ccccc1-c1csc(C(O)(c2ccccc2)C(F)(F)F)n1 (configuration not stated)	/	/	/	2	/	0	/	/
C/C(=N\NC(=O)c1cc2ccccc2cc1O)c1cc2ccccc2o1	-2	-7	-2	50*	/	0	40*	15*
CC1(C(=O)NS(=O)(=O)c2ccc(C#N)cc2)CCN1C(=O)CCc1ccc(Cl)cc1Cl (configuration not stated)	/	/	/	26	/	0	/	/
COc1ccc(Cn2cc(CN3CC=CS3(=O)=O)nn2)cc1	/	/	/	2	/	/	/	/
CCOC(=O)C1=C(O)/C(=C\c2cccs2)N=C1C	-2	-3	-2	5	0	0	/	/

Assay outcomes (PubChem BioAssay)
